The campaign covered roughly 410,000 compounds. About 480 (0.12%) were called active. No stated cut-off is given here; in the data, active means activation above about 50%; inconclusive means mostly about 30% to 49%; inactive means weaker than that. This excerpt belongs to a sample that is enriched for actives.

Drawing on PubChem BioAssay AID624414 (National Center for Advancing Translational Sciences (NCATS), 2012), this text covers activation for 90 compounds.

Mucolipin-1 (Homo sapiens), sequence (Q9GZU1 whole entry, looked up, the tested form may be a part): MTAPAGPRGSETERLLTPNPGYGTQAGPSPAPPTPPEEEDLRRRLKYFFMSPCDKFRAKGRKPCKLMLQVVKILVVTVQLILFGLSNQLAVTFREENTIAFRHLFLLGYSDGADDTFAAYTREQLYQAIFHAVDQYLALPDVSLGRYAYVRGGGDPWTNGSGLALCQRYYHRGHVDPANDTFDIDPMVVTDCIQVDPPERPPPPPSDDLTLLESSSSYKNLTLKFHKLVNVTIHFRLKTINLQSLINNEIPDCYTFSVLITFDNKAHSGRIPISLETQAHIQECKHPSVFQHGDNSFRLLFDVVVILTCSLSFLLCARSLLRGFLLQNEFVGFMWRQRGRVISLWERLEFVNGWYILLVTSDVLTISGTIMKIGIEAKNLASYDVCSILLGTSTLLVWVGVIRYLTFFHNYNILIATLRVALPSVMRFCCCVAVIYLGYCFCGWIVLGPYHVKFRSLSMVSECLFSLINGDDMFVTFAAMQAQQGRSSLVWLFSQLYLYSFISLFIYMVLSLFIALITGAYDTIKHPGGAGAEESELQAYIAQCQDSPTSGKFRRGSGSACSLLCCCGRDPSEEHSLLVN

The experiment deals with Mucolipin-1 (Homo sapiens) (UniProt Q9GZU1). Description: qHTS for Agonists of the Human Mucolipin Transient Receptor Potential 1 (TRPML1). Further: 0% is about no effect. The conditions noted are these: TRPML1-expressing cells, Ca2+ dye fluorescence, FDSS; active compounds read high. From the text:
Mutations of human Mucolipin transient receptor potential 1 (TRPML1) cause type IV mucolipidosis (ML4), a devastating neurodegenerative disease in young children. […] Currently, there is no treatment for ML4. […] Under physiological conditions, TRPMLs regulate membrane trafficking by transducing information about PI(3,5)P2 levels into changes in juxtaorganellar Ca2+, thereby triggering membrane fusion/fission events in the late endocytic pathways (endolysosomal trafficking). In addition, TRPML1 mediates release of Fe2+ from late endosomes and lysosomes, which is essential for cellular iron metabolism. Thus, impaired ion (Ca2+ and Fe2+) homeostasis underlies lysosomal dysfunction and ML4 phenotypes. In ML4 cells, the problem is twofold. First, defective Ca2+-dependent membrane trafficking due to TRPML1-deficiency causes accumulation of lipids and other bio-materials in the lysosome. The second strike comes from the lysosomal iron overload (due to impairment of TRPML1's Fe2+ conductivity), which converts the accumulated materials into the nondegradable (resistant to lysosomal degradation) lipofuscin (also called aging pigment) in the lysosome. Lipofuscin accumulation dramatically compromises the functions of lysosomes.
Niemann-Pick type C (NPC) disease is another lysosome storage disease (LSD) with severe neurodegeneration during the childhood. Currently, there is no cure for NPC. […] Thus, TRPML1 is likely to be an essential regulator of lysosome ion homeostasis. We specifically hypothesize that stimulating TRPML1's Fe2+/Ca2+ channel activity in the lysosome using synthetic agonists can alleviate neurodegeneration associated with ML4 or NPC.
To this end, a high throughput screen was developed in a miniaturized format to screen against the Molecular Libraries Small Molecule Repository (MLSMR) to find small molecules that act either as inhibitors or agonist against the TRPML1 channel.
NIH Chemical Genomics Center [NCGC]
NIH Molecular Libraries Probe Centers Network [MLPCN]
Assay Submitter (PI): Haoxing Xu, University of Michigan Ann Arbor
TRPML1-DL cells are dissociated from flasks, counted and, brought up to a density of 500,000 cells per mL of media containing a 1X Tet inducer. Using a Multidrop Combi, 3uL of this cell solution is dispensed to each well of a 1536 TC treated, black, clear bottom hi base plate for a final cell density of 1,500 cells per well. The assay plates are incubated overnight (approximately 16 hours) at 37 degrees C and 5% CO2. Using a Multidrop Combi, 2uL of ABD Ca8 no wash dye plus quencher is added to each well. The assay plates incubate at room temperature in the dark for 45-90 minutes. The assay plate is read on the FDSS using the following protocol: 10 second baseline read, 23nL of compounds and controls are added using 1536 pintool, agonist read for 110 seconds, 1 uL EC80 addition (4uM final 54-4 diluted in media), antagonist read for 110 seconds.
For the compound `Cc1cc(=O)n(CC(=O)Nc2cccc([N+](=O)[O-])c2)c(-n2nc(C)cc2C)n1`, the activation was 1.21% (inactive).
The same measure for `Cc1cccc(-n2ncc(C(=O)N3CCc4ccccc4C3)c2C2CCN(C(=O)OC(C)(C)C)CC2)c1`: 0.364% (inactive).
Regarding `Cc1cc(C)cc(NC(c2nnc(-c3cccc(F)c3)o2)c2ccc(F)cc2Cl)c1` (stereo not given), the activation was 0.152% (inactive).
The same measure for `Cc1ccc(-c2nnc3ccc(SCC(N)=O)nn23)cc1`: -0.578% (inactive); for `CCOC(=O)c1c(NC(=O)c2ccc(S(=O)(=O)N3CCCC(C)C3)cc2)sc2c1CCN(C(C)C)C2` (stereo not given): 0.257% (inactive).
With `c1ccc(Cn2nnc3c(N4CCCCC4)ncnc32)cc1`, the activation was -0.998% (inactive).
The figure for `CC(=O)c1ccc[n+](C(C)CCC(C)[n+]2cccc(C(C)=O)c2)c1` (stereo not given) is -0.159% (inactive).
The figure for `CCOc1n[nH]c(-c2ccccc2)n1` is 0% (inactive); for `CCOc1ccc(/C=C(\C#N)c2nc3ccccc3c(=O)[nH]2)cc1OC` it is 1.09% (inactive).
For the compound `CC(=O)Nc1ccc(S(=O)(=O)N2N=NC3C2C2CC4C3(CN(C(=O)OC(C)(C)C)S4(=O)=O)O2)cc1` (stereo not given), the activation is 0.118% (inactive).
Turning to `CCOc1ccccc1N(CC)C(=O)c1cc2ccc3cccnc3c2[nH]1`, the activation is 1.16% (inactive).
`Cc1cccc(N2CCN(C(=O)CCn3c(=O)c4cccn4c4cccnc43)CC2C)c1` (stereo not given): the activation is 0.62% (inactive).
The same measure for `CC(=O)c1ccc(NS(=O)(=O)c2ccc(-c3cc(C)no3)s2)cc1`: -0.182% (inactive); for `O=C(Nc1ccccc1)c1ccccc1OCc1ccccc1`: 0.0539% (inactive).
The same measure for `CCCS(=O)(=O)Nc1cccc(-c2cn3ccsc3n2)c1`: -0.225% (inactive); for `COc1ccccc1CNc1nccn(-c2ccc(F)cc2)c1=O`: 0.564% (inactive); for `NC(=O)c1ccc(NC(=O)COC(=O)c2c3c(nc4ccccc24)/C(=C\c2ccc4c(c2)OCO4)CCC3)cc1`: 96% (active).
The figure for `NC(=O)Nc1ccc(/C=C/c2ccnc3ccccc23)cc1` is -0.0317% (inactive); for `Cc1ccc(Cn2cnc3c(cnn3C(C)(C)C)c2=O)c(F)c1` it is 1.07% (inactive).
In the case of `Cc1ccc(CCNC(=O)Cn2c(-c3cccs3)cc3cc(F)ccc32)cc1`, the activation was -0.443% (inactive).
As for `COc1ccc(CCNc2nc(-c3ccc(Cl)cc3)cc(C(F)(F)F)n2)cc1OC`, the activation was -0.222% (inactive).
With `COc1ccc(NC(=O)c2sc3nc(C)nc(N4CCN(c5ccccn5)CC4)c3c2C)c(OC)c1`, the activation is 105% (active).
The figure for `COc1cc(OC)c(/C=C/c2ccnc3ccccc23)c(OC)c1` is -0.602% (inactive); for `CCCOc1ccc(C2c3c(-c4ccccc4O)n[nH]c3C(=O)N2Cc2cccnc2)cc1` (stereo not given) it is 1.02% (inactive); for `CN(C)c1ccc(/C=C/c2sc3ccccc3[n+]2CCCCBr)cc1` it is 6.96% (inactive).
As to `CCN(CC)CCCC(C)Nc1ccnc2cc(Cl)ccc12` (stereo not given), the activation is 0.571% (inactive).
`NC(=O)c1ccc(NC(=O)COC(=O)C(Cc2ccccc2)NC(=O)c2ccccc2)cc1` (stereo not given): the activation was 4.33% (inactive).
As for `CCOC(=O)CC1C(=O)NCCN1c1nc2c(C)cccn2c(=O)c1/C=C1\SC(=S)N(C(C)CC)C1=O` (stereo not given), the activation was 71% (active).
In the case of `CCOc1ccc2oc(=O)cc(CN3CCN(C(=O)c4ccc(F)cc4)CC3)c2c1`, the activation was 0.651% (inactive).
Regarding `O=C(c1ccc2c(c1)N(Cc1ccccc1F)C(=O)c1ccccc1S2(=O)=O)N1CCOCC1`, the activation is -0.566% (inactive).
The figure for `CN(N=O)c1ccc(C=C2c3ccccc3-c3ccccc32)cc1` is -0.127% (inactive); for `Cc1ccccc1NC(=O)Cn1c(=O)n(CC2CCC(C(=O)NCCc3ccccc3)CC2)c(=O)c2ccccc21` (stereo not given) it is 0.124% (inactive).
The figure for `CN(C)c1ccc(C=Nc2ccc(/C=C/c3ccnc4ccccc34)cc2)cc1` is 1.17% (inactive); for `CSc1n[nH]c(-c2ccco2)n1` it is -0.16% (inactive); for `CC(C)OCCCn1c(SCC(=O)c2ccccc2)nc2c(sc3ccccc32)c1=O` it is 0.121% (inactive).
As to `CCN1/C(=C/c2ccc3ccc(C)cc3[n+]2CC)Sc2ccccc21`, the activation is 70.1% (active).
The same measure for `Nc1ccc(/C=C/c2ccnc3ccccc23)c([N+](=O)[O-])c1`: 17.6% (inactive); for `COc1ccc(Cn2c(=O)n(-c3ccccc3C)c(=O)c3c4c(sc32)CN(C(C)=O)CC4)cc1`: -0.696% (inactive).
For the compound `CCOc1cc2[nH]c(=O)n(Cc3ccc(C(=O)NCCN(CC)CC)cc3)c(=O)c2cc1OCC`, the activation was -0.328% (inactive).
The figure for `CN(CC(=O)Nc1ccc(C(N)=O)cc1)S(=O)(=O)c1ccc2c(c1)OCCO2` is 0.311% (inactive).
Consider `COc1ccccc1CN1CCC(CNC(=O)c2cnn(-c3cccc(Cl)c3)c2C2CCN(C(=O)OC(C)(C)C)CC2)CC1`, for which the activation was 1.58% (inactive).
The same measure for `C(=Nc1ccc(/C=C/c2ccnc3ccccc23)cc1)c1cc2c3c(c1)CCCN3CCC2`: 1.62% (inactive); for `O=C1CCC[C@@H]2C[C@@]3(C[C@@H]4CCN1[C@H]24)Nc1ccccc1NC3=NCc1ccccc1`: 0.0295% (inactive); for `CCC(=O)Nc1ccc(C)cc1-c1nc2ccccc2n(Cc2ccccc2)c1=O`: 0.405% (inactive).
Consider `CNCCCOc1cc2nc(N3CCCN(C)CC3)nc(NC3CCN(C)CC3)c2cc1OC`, for which the activation was -0.513% (inactive).
`COC(=O)C(CC(C)C)NS(=O)(=O)c1cc(Br)ccc1Br` (stereo not given): the activation is 1.9% (inactive).
For `COc1cc([N+](=O)[O-])ccc1NC(=S)N1CCN(c2ccccn2)CC1`, the activation is 0.452% (inactive).
On to `COc1ccccc1NC(=O)CSC1=Nc2ccccc2C2=NC(CC(=O)NCc3cccs3)C(=O)N12` (stereo not given), for which the activation is 3.51% (inactive).
The same measure for `CCCc1cc(=O)n2[nH]c(NCc3ccc(CC)cc3)nc2n1`: -0.211% (inactive); for `O=C(O)C1=C/C(=C/C=[N+]2c3cc(O)c(O[C@H]4OC(CO)[C@@H](O)[C@@H](O)[C@@H]4O)cc3C[C@@H]2C(=O)[O-])C[C@H](C(=O)O)N1` (stereo not given in full): -0.0321% (inactive); for `S=c1[nH]c(=S)c2n[nH]nc2[nH]1`: 0% (inactive).
Turning to `COc1cc2[nH]c(C)c(CCN3CCN(c4ccccc4)CC3)c2cc1OC`, the activation was -0.545% (inactive).
The figure for `CN(C)c1ccc(/C=C2\C=Cc3ccccc32)cc1Br` is 0.0951% (inactive); for `CCc1ccc(C2CC(=O)c3c([nH]c(C(=O)OCc4ccc(C)cc4)c3C)C2)cc1` (stereo not given) it is 1.69% (inactive); for `Cc1cc2nc3c(=O)n(Cc4ccccc4)c(=O)[nH]c3nc2cc1N` it is 94.8% (active).
For the compound `O=C(NC1CC(=O)N(c2ccc(F)cc2)C1)c1cccs1` (stereo not given), the activation was -0.226% (inactive).
The same measure for `CCOC1=C2[C@H]([C@H]3C(=O)N(c4ccccc4)C(=O)[C@H]3C1)[C@@H](c1ccccc1)N(S(=O)(=O)c1ccc(C)cc1)[C@H]2c1ccccc1`: -0.217% (inactive); for `O=C(/C=C(O)/C=C/c1ccc(O)cc1)/C=C/c1ccc(O)cc1`: 80.8% (active).
The figure for `O=C1O/C(=C\c2ccc(O)cc2)C(O)=C1c1ccc(O)cc1` is -0.353% (inactive); for `CCN1CCN(c2ncc3c(n2)CC(c2ccccc2O)CC3=O)CC1` (stereo not given) it is -0.182% (inactive).
The same measure for `C=C1C=C(C(F)F)n2ncc(C(=O)NCCc3ccccc3OC)c2N1`: -1.28% (inactive); for `Nc1c(C(=O)c2cccs2)sc2nsc(SCCN3CCCCC3)c12`: 56.3% (active); for `C/C(=N\NC(N)=S)c1ccncc1`: 0% (inactive).
On to `Nc1ncnc2nnsc12`, for which the activation is 0.38% (inactive).
Regarding `COCCn1c(N)c(NCc2ccccc2)c(=O)[nH]c1=O`, the activation is 1.47% (inactive).
The figure for `CN1CCN(/[N+]([O-])=N/Oc2ccc([N+](=O)[O-])cc2[N+](=O)[O-])CC1` is 1.19% (inactive); for `COc1cccc(-c2nnc3n(CCc4ccccc4)c(=O)c4ccccc4n23)c1O` it is 1.15% (inactive).
The same measure for `COc1ccc(-c2nc(=N)sn2-c2ccccc2)cc1`: 12.5% (inactive); for `COc1cccc(C(=O)c2sc3nc(-c4ccccc4)cc(C(F)(F)F)c3c2N)c1`: 98.2% (active).
As to `O=S(=O)(Nc1cccc2cccnc12)c1cccc2cccnc12`, the activation is 0.864% (inactive).
The same measure for `CC(C)(C)c1ccc(C(=O)C[n+]2cccc3cc(Cl)ccc32)cc1`: 0.444% (inactive); for `COc1ccc(Cc2nc3ccc(C(=O)NCc4ccccc4Cl)cc3o2)cc1`: 0.91% (inactive).
The figure for `COc1cc2nc(N3CCCN(C)CC3)nc(NC(C)C)c2cc1OC` is -0.755% (inactive); for `CN(C)C1=C2C=CC=CC2/C(=C2/C=Cc3ccccc32)C=C1` (stereo not given) it is -0.475% (inactive); for `O=C(Nc1ccccc1C(F)(F)F)c1nc(S(=O)(=O)Cc2ccccc2F)ncc1Cl` it is 0.0634% (inactive).
In the case of `Cc1ccc(CNC(=O)c2cccc3c2C(=O)c2ccc(N4CCC(C)CC4)cc2S3(=O)=O)cc1`, the activation was 66.9% (active).
The same measure for `CCCCSc1ncnc2c1sc1nc(N3CCOCC3)c3c(c12)CCCC3`: 0.201% (inactive); for `N#Cc1ccc[n+](CC(=O)c2ccc(O)c(O)c2)c1`: 6.5% (inactive); for `COc1ccc(-c2ccc(C3C4C=CCCC4(C)C(=O)N3Cc3ccccc3)c(F)c2)cc1OC` (stereo not given): 0.474% (inactive).
The same measure for `CCCN(CCC)c1nc2c(C)cccn2c(=O)c1/C=C1/SC(=S)N(Cc2ccco2)C1=O`: 17.6% (inactive); for `Cc1ccc2nc(CNC(=O)c3ccccc3)[nH]c2c1`: 2.07% (inactive).
In the case of `COc1ccc(C(=O)Nc2nonc2-c2ccc(OC)c(OC)c2)cc1Cl`, the activation was 2.17% (inactive).
With `COc1cccc(C(=O)Nc2ccc(-c3cc(C(F)(F)F)nn3-c3ccccc3)cc2)c1`, the activation was 3.44% (inactive).
The figure for `CN(C)c1ccc(NC(=O)CSc2nc(-c3ccco3)cc(C(F)(F)F)n2)cc1` is 0.776% (inactive); for `O=C(Nc1ccc(Cl)cc1)c1cnn2c1NC(=C1CC1)C=C2C(F)F` it is -0.513% (inactive).
The figure for `CC(C)(C)C1CCC(NC(=O)c2cnn3c2NC(=C2CC2)C=C3C(F)F)CC1` (stereo not given) is -1.12% (inactive); for `Oc1ccccc1CN1CCN(C(c2ccccc2)c2ccccc2)CC1` it is 84.3% (active).
As for `Cc1ccc(Cl)cc1N(C)C(=O)C1CCCN(c2ncnc3onc(-c4ccc(F)cc4)c23)C1` (stereo not given), the activation was 0.938% (inactive).
The figure for `COCC(C)NS(=O)(=O)c1ccc(N2CCCCS2(=O)=O)cc1` (stereo not given) is -0.459% (inactive); for `O=C1CC(c2ccccc2)CC2=C1C(c1ccco1)n1nc(C(F)(F)F)nc1N2` (stereo not given) it is -1.28% (inactive).
